Results on 58 molecules are retold here after the supplement of paper PMC13380429.

In assay [1] the test system is Vero E6 infected with SARS-CoV-2. The assay is described as follows: morphology score (similarity to uninfected cells); higher = more like uninfected cells. As to conditions: 24 h.
Assay [2] shares this test system. The assay is described as follows: SARS-CoV-2 infection rate relative to infected DMSO; higher = more infection, active = 60 or less. The settings on record: 24 h.

`O=C(OOC(=O)c1ccccc1)c1ccccc1` [benzoyl-peroxide] (10 µM) displayed a morphology score in assay [1] of -0.0426. Also, in assay [2], the SARS-CoV-2 infection rate was 97.5% (inactive).
With `COc1ccc(S(=O)(=O)N2CCCN(S(=O)(=O)c3ccc(OC)c(OC)c3)CC2)cc1OC` (10 µM), the morphology score in assay [1] was 0.209. Also, in assay [2], the SARS-CoV-2 infection rate is 106% (inactive).
Consider `Fc1ccccc1-c1nc2ccn(Cc3ccc(-c4ccc(C(F)(F)F)cc4C(F)(F)F)nn3)cc-2n1` [tegobuvir] (10 µM), for which, in assay [1], the morphology score amounted to 0.081. Also, the SARS-CoV-2 infection rate in assay [2] is 102% (inactive).
The molecule `C[C@]1(c2nc3c(C(N)=O)cccc3[nH]2)CCCN1` [veliparib] (10 µM) returned a morphology score in assay [1] of 0.206. Besides, the SARS-CoV-2 infection rate in assay [2] was 109% (inactive).
The matching figures for `NC[C@H](O)c1ccc(O)c(O)c1` [norepinephrine] (10 µM): -0.067 and 109% (inactive).
The matching figures for `C1COC(NC(C2CC2)C2CC2)=N1` [rilmenidine] (10 µM): -0.0313 and 99.5% (inactive).
In assay [1], `CC(C)Oc1ccc(-c2nc(-c3cccc4c3CC[C@H]4NCCC(=O)O)no2)cc1C#N` (10 µM) showed a morphology score of 0.181. The SARS-CoV-2 infection rate in assay [2] is 96.5% (inactive).
In assay [1], `Oc1c(I)cc(I)c2cccnc12` [iodoquinol] (0.833333 µM) gave a morphology score of 0.155. The SARS-CoV-2 infection rate in assay [2] was 99.5% (inactive).
On to `N=C(NCc1ccc(Cl)cc1)SCCCc1c[nH]cn1` [clobenpropit] (10 µM), for which the morphology score in assay [1] was found to be 0.14. Besides, the SARS-CoV-2 infection rate in assay [2] was 104% (inactive).
`CCN1CCN(c2cc3c(cc2F)c(=O)c(C(=O)O)cn3C2CC2)CC1` [enrofloxacin] (10 µM) displayed a morphology score in assay [1] of 0.0599. The SARS-CoV-2 infection rate in assay [2] is 112% (inactive).
`CCC(C)n1ncn(-c2ccc(N3CCN(c4ccc(OCC5COC(Cn6cncn6)(c6ccc(Cl)cc6Cl)O5)cc4)CC3)cc2)c1=O` (stereo unspecified) [itraconazole] (10 µM) yielded a morphology score in assay [1] of 0.0302. For the same molecule, the SARS-CoV-2 infection rate in assay [2] is 104% (inactive).
In assay [1], `O=c1[nH]c(=O)c2ccccc2o1` [carsalam] (10 µM) showed a morphology score of 0.265. Also, in assay [2], the SARS-CoV-2 infection rate is 85% (inactive).
`C=C1/C(=C\C=C2/CCC[C@]3(C)[C@@H]([C@H](C)CC[C@@H](O)C(C)C)CC[C@@H]23)C[C@@H](O)C[C@@H]1O` [tacalcitol] (10 µM) gave a morphology score in assay [1] of -0.24. Further, the SARS-CoV-2 infection rate in assay [2] was 120% (inactive).
Consider `CC(C)(O)c1coc(S(=O)(=O)NC(=O)Nc2c3c(cc4c2CCC4)CCC3)c1` (10 µM), for which the morphology score in assay [1] worked out at 0.0866. In assay [2], the SARS-CoV-2 infection rate was 93.5% (inactive).
For `CC(C)[C@H](C(=O)Nc1ccc(C(=O)NO)cc1)c1ccccc1` (10 µM) the same measures were 0.0602 and 104% (inactive).
`O=C1NCCc2[nH]c(-c3ccncc3)cc21` (0.833333 µM) registered a morphology score in assay [1] of 0.0617. In assay [2], the SARS-CoV-2 infection rate was 106% (inactive).
Turning to `CNC[C@H](O)c1cccc(O)c1` [phenylephrine] (10 µM), the morphology score in assay [1] is -0.0115. In assay [2], the SARS-CoV-2 infection rate is 110% (inactive).
Consider `c1ccc2c(c1)CCCC2C1=NCCN1` (stereo unspecified) [tetrahydrozoline] (0.833333 µM), for which the morphology score in assay [1] worked out at 0.00054. Moreover, the SARS-CoV-2 infection rate in assay [2] was 103% (inactive).
`CCN1CCN(Cc2ccc(-c3cc4c(N[C@H](C)c5ccccc5)ncnc4[nH]3)cc2)CC1` (10 µM) came in with a morphology score in assay [1] of -0.144. The SARS-CoV-2 infection rate in assay [2] was 124% (inactive).
In the case of `CCN(CC)Cc1ccc(C(=O)N(CCc2ccccc2OC)[C@@H]2CCNC2)cc1` (10 µM), in assay [1], the morphology score worked out at 0.0144. In addition, the SARS-CoV-2 infection rate in assay [2] is 98.5% (inactive).
`O=C1N=C2SCCN2C(=O)C1Cc1ccc(Cl)cc1` (stereo unspecified) [nuclomedone] (10 µM) returned a morphology score in assay [1] of 0.238. Besides, in assay [2], the SARS-CoV-2 infection rate was 99% (inactive).
For `NC(=O)CCCCn1ccc(/N=C(\N)NCC(F)(F)F)n1` (10 µM) the same measures were 0.00958 and 100% (inactive).
For `Nc1nc2ccc(OC(F)(F)F)cc2s1` [riluzole] (10 µM), the morphology score in assay [1] was 0.188. Besides, in assay [2], the SARS-CoV-2 infection rate is 105% (inactive).
`Cn1c(=O)[nH]c2ncn(C)c2c1=O` [paraxanthine] (10 µM) gave a morphology score in assay [1] of 0.141. Also, the SARS-CoV-2 infection rate in assay [2] was 110% (inactive).
Regarding `O=C(O)c1cc2ccccc2s1` (10 µM), the morphology score in assay [1] is 0.0676. Further, the SARS-CoV-2 infection rate in assay [2] is 88% (inactive).
Take `COc1ccc(CN2C(=O)C(=O)c3cc(OC(F)(F)F)ccc32)cc1` (0.833333 µM): the morphology score in assay [1] came to 0.0284. The SARS-CoV-2 infection rate in assay [2] is 102% (inactive).
The molecule `NC(=O)c1cccnc1` [nicotinamide] (10 µM) yielded a morphology score in assay [1] of 0.026. In assay [2], the SARS-CoV-2 infection rate is 108% (inactive).
Consider `CNc1ncnc2c1ncn2[C@@H]1O[C@H](CO)[C@@H](O)[C@H]1O` [N6-methyladenosine] (10 µM), for which the morphology score in assay [1] was -0.0577. The SARS-CoV-2 infection rate in assay [2] was 100% (inactive).
`COc1ccc2c(Oc3ccc(NC(=O)c4c(C)n(CC(C)(C)O)n(-c5ccccc5)c4=O)nc3)ccnc2c1` (10 µM) returned a morphology score in assay [1] of 0.316. Besides, the SARS-CoV-2 infection rate in assay [2] was 98% (inactive).
In assay [1], `CC(C(=O)O)c1ccc(C(=O)c2cccs2)cc1` (stereo unspecified) [suprofen] (10 µM) yielded a morphology score of 0.123. In addition, the SARS-CoV-2 infection rate in assay [2] was 108% (inactive).
For the molecule `N[C@@H](C(=O)N[C@@H]1C(=O)N2C(C(=O)O)=C(Cl)CS[C@H]12)c1ccccc1` [cefaclor] (10 µM), in assay [1], the morphology score is 0.0453. Further, the SARS-CoV-2 infection rate in assay [2] is 104% (inactive).
`O=C(NCC(=O)N1CCCC1)Nc1ccc2cnccc2c1` (10 µM) had a morphology score in assay [1] of 0.182. Further, the SARS-CoV-2 infection rate in assay [2] is 98% (inactive).
For `CCCn1c(=O)c2[nH]c(-c3cnn(Cc4cccc(C(F)(F)F)c4)c3)nc2n(CC)c1=O` (10 µM) the same measures were 0.163 and 103% (inactive).
The molecule `COc1cc(NC(=O)c2ccc(-c3ccc(Cl)cc3)o2)cc(OC)c1` (10 µM) registered a morphology score in assay [1] of 0.0298. For the same molecule, the SARS-CoV-2 infection rate in assay [2] is 112% (inactive).
In assay [1], `Cc1ccccc1/N=N/c1ccc(/N=N/c2c(O)ccc3ccccc23)c(C)c1` [sudan-IV] (10 µM) gave a morphology score of 0.126. Besides, in assay [2], the SARS-CoV-2 infection rate was 92% (inactive).
`CCOP(=S)(OCC)Oc1cc(C)nc(C(C)C)n1` [dimpylate] (10 µM): in assay [1], the morphology score is -0.0379. In addition, the SARS-CoV-2 infection rate in assay [2] is 116% (inactive).
The molecule `CCCC(=O)Nc1cccc(NC(=O)c2ccccc2Br)c1` (10 µM) returned a morphology score in assay [1] of -0.131. For the same molecule, the SARS-CoV-2 infection rate in assay [2] was 110% (inactive).
For the molecule `NS(=O)(=O)c1ccc(C(=O)O)cc1` [carzenide] (10 µM), the morphology score in assay [1] is 0.174. Besides, the SARS-CoV-2 infection rate in assay [2] was 102% (inactive).
Consider `C=CC(=O)Nc1cccc(C)c1Nc1ncc2cc(-c3c(Cl)c(OC)cc(OC)c3Cl)ccc2n1` (10 µM), for which the morphology score in assay [1] turned out to be 0.567. In addition, the SARS-CoV-2 infection rate in assay [2] was 67% (inactive).
In assay [1], `Nc1nc2[nH]cc(CCc3ccc(C(=O)N[C@@H](CCC(=O)O)C(=O)O)cc3)c2c(=O)[nH]1` [pemetrexed] (10 µM) yielded a morphology score of -0.15. In addition, the SARS-CoV-2 infection rate in assay [2] was 121% (inactive).
For the molecule `Oc1ccc([C@@H]2Oc3ccc(O)cc3[C@@H]3CCC[C@@H]32)cc1` [erteberel] (10 µM), in assay [1], the morphology score is 0.0963. Also, the SARS-CoV-2 infection rate in assay [2] was 113% (inactive).
In assay [1], `Cc1nc(C#Cc2ccnc(Cl)c2)c(C)n1-c1ccc(F)cc1` [basimglurant] (10 µM) showed a morphology score of 0.114. In addition, the SARS-CoV-2 infection rate in assay [2] was 112% (inactive).
With `Clc1cccc(Cl)c1CSc1nnc(-c2cnccn2)s1` [yoda-1] (10 µM), in assay [1], the morphology score was found to be 0.286. For the same molecule, the SARS-CoV-2 infection rate in assay [2] was 89% (inactive).
As to `CCN(CC)CCOc1ccc(Nc2ncc3cc(-c4c(Cl)cccc4Cl)c(=O)n(C)c3n2)cc1` (10 µM), the morphology score in assay [1] is -0.126. Moreover, the SARS-CoV-2 infection rate in assay [2] is 123% (inactive).
As for `Nc1cc(C(F)(F)F)c(-c2nc(N3CCOCC3)nc(N3CCOCC3)n2)cn1` (10 µM), the morphology score in assay [1] was 0.0308. Moreover, the SARS-CoV-2 infection rate in assay [2] is 114% (inactive).
With `NC(=S)N/N=C/c1ccncc1` [perchlozone] (10 µM), the morphology score in assay [1] is -0.0589. The SARS-CoV-2 infection rate in assay [2] is 114% (inactive).
As for `C[C@]12C=CC(=O)C=C1CC[C@@H]1[C@@H]2[C@@H](O)C[C@@]2(C)[C@H]1CC[C@]2(O)C(=O)COP(=O)(O)O` [prednisolone-sodium-phosphate] (10 µM), the morphology score in assay [1] was -0.0179. The SARS-CoV-2 infection rate in assay [2] is 93.5% (inactive).
In the case of `CCCN(CCC)C(=O)C(CCC(=O)O)NC(=O)c1ccccc1` (stereo unspecified) [proglumide] (10 µM), the morphology score in assay [1] came to 0.0817. Besides, the SARS-CoV-2 infection rate in assay [2] is 107% (inactive).
`CC(N)Cc1c[nH]c2ccc(OCc3cccs3)cc12` (stereo unspecified) (10 µM) displayed a morphology score in assay [1] of 0.0586. Also, the SARS-CoV-2 infection rate in assay [2] is 90% (inactive).
As for `CCN1CCCC1CNC(=O)c1cc(S(=O)(=O)CC)c(N)cc1OC` (stereo unspecified) [amisulpride] (10 µM), in assay [1], the morphology score is 0.114. Moreover, in assay [2], the SARS-CoV-2 infection rate was 105% (inactive).
In turn, `NC(=O)NCCC[C@H](N)C(=O)O` [L-citrulline] (10 µM) gave a morphology score in assay [1] of 0.035. Further, the SARS-CoV-2 infection rate in assay [2] is 112% (inactive).
In assay [1], `Cc1cc(OCCN2CCOCC2)nn1-c1ccc2ccccc2c1` (10 µM) showed a morphology score of 0.0539. Further, the SARS-CoV-2 infection rate in assay [2] is 99.5% (inactive).
`CC(C)OC(=O)CNC(=O)[C@H](CS)NC(=O)CC[C@H](N)C(=O)O` [glutathione-monoisopropyl-ester] (10 µM) yielded a morphology score in assay [1] of 0.0539. In addition, the SARS-CoV-2 infection rate in assay [2] was 101% (inactive).
With `CC#CC(=O)N1CCC[C@H]1c1nc(-c2ccc(C(=O)Nc3ccccn3)cc2)c2c(N)nccn12` [acalabrutinib] (10 µM), in assay [1], the morphology score was -0.00394. Further, the SARS-CoV-2 infection rate in assay [2] is 108% (inactive).
`CCN(CCCCOC(=O)c1ccc(OC)c(OC)c1)C(C)Cc1ccc(OC)cc1` (stereo unspecified) [mebeverine] (10 µM) showed a morphology score in assay [1] of 0.178. For the same molecule, the SARS-CoV-2 infection rate in assay [2] is 94.5% (inactive).
The matching figures for `CC[C@]12CCCN3CCc4c(n(c5ccccc45)[C@@](O)(C(=O)OC)C1)[C@@H]32` [vincamine] (10 µM): 0.0512 and 99% (inactive).
For `CC1(C)OC(=O)C(OCC2CC2)=C1c1ccc(S(C)(=O)=O)cc1` [firocoxib] (10 µM) the same measures were 0.218 and 84.5% (inactive).
Consider `CCOC(=O)c1cc(C#N)c(N2CCC(C(=O)NS(=O)(=O)Cc3ccccc3)CC2)nc1C` (10 µM), for which the morphology score in assay [1] is 0.128. For the same molecule, the SARS-CoV-2 infection rate in assay [2] is 108% (inactive).
